The record followed here is PubChem BioAssay (EPA / NIEHS).

Records with an inconclusive call do not appear. Activity calls are given as the source filed them. Rule for the calls, unless noted: active = hit-call score of the fitted dose curve at least 0.9, where 1 is the maximum; inactive = score below 0.9.

Assay [1] addresses Glucocorticoid receptor (Homo sapiens) (UniProt P04150). The experiment in a line: ATG_GR_TRANS: Attagene TRANS-FACTORIAL HepG2 Assay for human Glucocorticoid Receptor (GR) (AID 2282978; active = hit-call score of the fitted dose curve at least 0.9, where 1 is the maximum;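 note: activators score as hits since higher reporter transcript over DMSO is fitted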). Conditions: HepG2 Attagene TRANS GR reporter, mRNA transcription. Put shortly: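 Transiently transfected HepG2 cells express chimeric NR-GAL4 proteins acting on GAL4-UAS reporter units. Compounds are applied for 24 h. mRNA induction over DMSO is measured by capillary electrophoresis.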

Assay [2] deals with Oxysterols receptor LXR-alpha (Homo sapiens) (UniProt Q13133). The experiment in a line: ATG_LXRa_TRANS: Attagene TRANS-FACTORIAL HepG2 Assay for human Liver X Receptor alpha (LXRa) (AID 2282980; active = hit-call score of the fitted dose curve at least 0.9, where 1 is the maximum). The note with it: HepG2 Attagene TRANS reporter, LXRa transactivation. Put shortly: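 HepG2 cells transiently transfected with GAL4-UAS reporter units for chimeric NR-Gal4 proteins, exposed to chemicals for 24 h. Reporter mRNA quantified by RT-PCR and capillary electrophoresis; gain of signal fitted relative to DMSO.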
Chain of Oxysterols receptor LXR-alpha (Homo sapiens) (Q13133 whole entry, looked up, the tested form may be a part): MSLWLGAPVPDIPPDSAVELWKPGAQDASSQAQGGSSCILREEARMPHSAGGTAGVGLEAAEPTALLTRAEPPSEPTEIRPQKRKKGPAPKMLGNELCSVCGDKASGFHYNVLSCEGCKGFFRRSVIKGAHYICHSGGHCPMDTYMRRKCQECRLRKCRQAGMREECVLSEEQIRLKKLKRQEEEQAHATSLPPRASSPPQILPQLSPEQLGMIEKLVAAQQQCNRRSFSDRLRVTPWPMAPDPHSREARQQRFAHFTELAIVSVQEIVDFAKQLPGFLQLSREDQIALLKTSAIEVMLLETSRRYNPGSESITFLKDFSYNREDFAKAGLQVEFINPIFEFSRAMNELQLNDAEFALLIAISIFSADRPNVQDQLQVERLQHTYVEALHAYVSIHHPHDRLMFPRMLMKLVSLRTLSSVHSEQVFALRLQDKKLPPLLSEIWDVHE

In assay [3] the target is Oxysterols receptor LXR-beta (Homo sapiens) (UniProt P55055). The experiment in a line: ATG_LXRb_TRANS: Attagene TRANS-FACTORIAL HepG2 Assay for human Liver X Receptor beta (LXRb) (AID 2282981; active = hit-call score of the fitted dose curve at least 0.9, where 1 is the maximum). Conditions: HepG2 Attagene TRANS GAL4-LXRb reporter, mRNA. Put shortly:
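HepG2 cells transiently transfected with GAL4-UAS reporter units for chimeric NR-Gal4 proteins, dosed for 24 h. Reporter transcripts measured by RT-PCR and capillary electrophoresis; gain-of-signal fitting relative to DMSO.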

Assay [4] has as its target Hepatocyte nuclear factor 4-alpha (Homo sapiens) (UniProt P41235). The experiment in a line: ATG_HNF4a_TRANS: Attagene TRANS-FACTORIAL HepG2 Assay for human Hepatocyte Nuclear Factor 4 alpha (HNF4a) (AID 2282982; active = hit-call score of the fitted dose curve at least 0.9, where 1 is the maximum). Conditions: HepG2 HNF4a transactivation reporter, mRNA readout. In short, it runs like this: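 HepG2 cells transiently transfected with HNF4a-Gal4 chimera and GAL4-UAS reporter units, dosed for 24 h. Reporter mRNA measured by RT-PCR, fluorescent primer extension and capillary electrophoresis; gain-of-signal fitted relative to DMSO.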

Assay [5] is described as follows: ATG_M_06_TRANS: Attagene TRANS-FACTORIAL HepG2 Assay for M06 Transcription Factor (Internal Marker) (AID 2282983; active = hit-call score of the fitted dose curve at least 0.9, where 1 is the maximum;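 note: reporter transcript level by RT-PCR then capillary electrophoresis fluorescence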). The note with it: HepG2 Attagene TRANS M06 internal marker reporter. Put shortly:
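HepG2 cells transiently transfected with GAL4-UAS multiple reporter units, dosed 24 h. Reporter RNA reverse-transcribed, PCR-amplified, 6-FAM-labeled, HpaI-digested and quantified by capillary electrophoresis; this internal-marker signal fitted upward relative to DMSO.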

Assay [6] in a line: ATG_M_32_TRANS: Attagene TRANS-FACTORIAL HepG2 Assay for M32 Transcription Factor (Internal Marker) (AID 2282984; active = hit-call score of the fitted dose curve at least 0.9, where 1 is the maximum). Conditions: HepG2 Attagene TRANS M32 internal marker reporter. Put shortly: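 HepG2 cells transiently transfected with GAL4-UAS reporter units, dosed for 24 hours. Reporter mRNA quantified by RT-PCR, 6-FAM labelling, HpaI digestion and capillary electrophoresis; internal-marker signal fitted upward relative to DMSO.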

Assay [7] has as its target Nuclear receptor subfamily 4 group A member 2 (Homo sapiens) (UniProt P43354). The experiment in a line: ATG_NURR1_TRANS: Attagene TRANS-FACTORIAL HepG2 Assay for human Nuclear Receptor Related Protein 1 (NURR1) (AID 2282985; active = hit-call score of the fitted dose curve at least 0.9, where 1 is the maximum). Conditions: HepG2 Attagene TRANS reporter, mRNA readout. Put shortly:
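HepG2 cells transiently transfected with NURR1-Gal4 chimera and GAL4-UAS reporter units; after 24 hr compound exposure, reporter mRNA quantified by RT-PCR and capillary electrophoresis; gain of signal fitted against DMSO.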

Assay [8] deals with Transcriptional activator Myb (Homo sapiens) (UniProt P10242). The experiment in a line: ATG_Myb_CIS: Attagene CIS-FACTORIAL HepG2 Assay for human Myeloblastosis (Myb) Proto-Oncogene Transcription Factor (AID 2282986). The note with it: HepG2 Attagene CIS-FACTORIAL Myb reporter transcription; actives raise or lower the signal. In short, it runs like this: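 Using HepG2 liver cells bearing transiently transfected cis-promoter reporter constructs, the assay measures induction or loss of reporter mRNA after 24 hours of dosing. Detection used fluorescently labeled RT-PCR products separated by capillary electrophoresis.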
Chain of Transcriptional activator Myb (Homo sapiens) (P10242 whole entry, looked up): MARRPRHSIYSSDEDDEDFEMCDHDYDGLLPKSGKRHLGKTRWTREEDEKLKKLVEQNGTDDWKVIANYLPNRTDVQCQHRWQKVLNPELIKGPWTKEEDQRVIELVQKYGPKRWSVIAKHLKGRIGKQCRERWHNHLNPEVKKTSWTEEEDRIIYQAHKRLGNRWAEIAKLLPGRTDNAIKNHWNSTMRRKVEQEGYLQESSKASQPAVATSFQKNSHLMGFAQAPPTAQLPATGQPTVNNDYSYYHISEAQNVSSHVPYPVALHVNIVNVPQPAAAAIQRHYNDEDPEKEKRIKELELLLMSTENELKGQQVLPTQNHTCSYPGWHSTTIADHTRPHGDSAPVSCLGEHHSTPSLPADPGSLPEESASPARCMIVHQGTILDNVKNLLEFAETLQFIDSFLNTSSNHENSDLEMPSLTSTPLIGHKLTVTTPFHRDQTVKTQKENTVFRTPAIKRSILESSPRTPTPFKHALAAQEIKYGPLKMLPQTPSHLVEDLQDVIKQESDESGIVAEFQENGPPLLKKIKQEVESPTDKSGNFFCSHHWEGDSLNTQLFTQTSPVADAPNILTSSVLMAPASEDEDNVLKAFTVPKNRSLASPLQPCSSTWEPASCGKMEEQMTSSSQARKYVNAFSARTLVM

Assay [9] has as its target Nuclear respiratory factor 1 (Homo sapiens) (UniProt Q16656). The experiment in a line: ATG_NRF1_CIS: Attagene CIS-FACTORIAL HepG2 Assay for human Nuclear Respiratory Factor 1 (NRF1) Orphan Gene (AID 2282987). The note with it: HepG2 NRF1 cis-element reporter, Attagene multiplex; actives raise or lower the signal. Put shortly:
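Reporter mRNA induction or loss in HepG2 cells after 24 h dosing; cis-regulated reporter constructs report endogenous transcription-factor activity. Quantified by RT-PCR/capillary electrophoresis fluorescence, DMSO-referenced.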

Assay [10] in a line: ATG_NFI_CIS: Attagene CIS-FACTORIAL HepG2 Assay for human Nuclear Factor I (NFI) (AID 2282989). Conditions: HepG2 cis-regulatory reporter, NFI response element transcription; actives raise or lower the signal. In short, it runs like this:
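Cells: human liver HepG2, transiently transfected with promoter-regulated reporter transcription units. Exposure 24 h. Detection: fluorescent RT-PCR products separated by capillary electrophoresis, normalised to DMSO negative control.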

The nature of assay [11]: ATG_NF_kB_CIS: Attagene CIS-FACTORIAL HepG2 Assay for human Nuclear Factor Kappa B (NF-kB) (AID 2282991). The note with it: HepG2 Attagene cis-factorial NF-kB reporter mRNA; actives raise or lower the signal. Put shortly: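 DMSO served as negative control and baseline for bidirectional curve fitting. Transiently transfected HepG2 cells were dosed for 24 h, then reporter transcripts were measured by RT-PCR with capillary electrophoresis detection.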

Assay [12] in a line: ATG_NRF2_ARE_CIS: Attagene CIS-FACTORIAL HepG2 Assay for human Nuclear Factor Erythroid 2 Related Factor 2 (NFR2) response to Antioxidant Response Elements (ARE) (AID 2282992).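 For AC50: reporter mRNA level measured by RT-PCR and capillary electrophoresis fluorescence.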 Conditions: HepG2 Attagene ARE/NRF2 reporter, transcription factor activity; actives raise or lower the signal. In short, it runs like this: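 HepG2 cells transiently transfected with multiplexed cis-regulated reporter transcription units measure endogenous transcription factor activity. Reporter mRNA at 24 h is quantified by RT-PCR, fluorescent labelling and capillary electrophoresis, with bidirectional fitting relative to DMSO.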

Assay [13] can be described thus: ATG_Oct_MLP_CIS: Attagene CIS-FACTORIAL HepG2 Assay for human Octamer-Binding Transcription Factor (Oct) (AID 2282993). Conditions: HepG2 Attagene cis-factorial Oct reporter, mRNA; actives raise or lower the signal. Put shortly: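 HepG2, transient MRTU transfection, cis promoter elements; 24 h dosing; RT-PCR/CE fluorescence read-out of reporter mRNA; fit both directions vs DMSO.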

Assay [14] deals with Cellular tumor antigen p53 (Homo sapiens) (UniProt P04637). The experiment in a line: ATG_p53_CIS: Attagene CIS-FACTORIAL HepG2 Assay for human p53 Transcription Factor (AID 2282994). Conditions: HepG2 p53 cis-element reporter, Attagene mRNA; actives raise or lower the signal. Put shortly: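 HepG2 cells transiently transfected with multiplexed cis-regulated reporter transcription units read endogenous TF activity. After 24 h compound exposure, reporter mRNA was quantified by RT-PCR, fluorescent labelling, HpaI digestion and capillary electrophoresis; bidirectional fits versus DMSO baseline.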
Chain of Cellular tumor antigen p53 (Homo sapiens) (P04637 whole entry, looked up): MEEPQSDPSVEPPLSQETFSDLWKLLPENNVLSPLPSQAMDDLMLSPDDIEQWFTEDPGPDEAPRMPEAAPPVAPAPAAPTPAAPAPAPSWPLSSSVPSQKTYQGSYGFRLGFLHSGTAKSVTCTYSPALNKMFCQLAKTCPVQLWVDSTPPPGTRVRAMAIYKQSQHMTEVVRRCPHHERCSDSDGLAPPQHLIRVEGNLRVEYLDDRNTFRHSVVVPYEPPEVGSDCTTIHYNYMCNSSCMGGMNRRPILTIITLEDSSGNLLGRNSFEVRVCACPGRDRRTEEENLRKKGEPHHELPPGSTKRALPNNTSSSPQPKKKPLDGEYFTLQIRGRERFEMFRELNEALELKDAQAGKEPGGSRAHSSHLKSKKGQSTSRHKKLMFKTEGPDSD

The nature of assay [15]: BSK_3C_TissueFactor: BioMAP Diversity Plus: 3C Assay for Tissue Factor Biomarker Activity (AID 2282997). The note with it: BioMAP 3C HUVEC, tissue factor biomarker readout; actives raise or lower the signal. Put shortly: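 HUVEC were treated 24 h, then surface tissue factor measured by ELISA and fitted bidirectionally against DMSO. Parallel SRB total-protein staining assessed overt cytotoxicity at the same time point.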

Assay [16] is described as follows: BSK_3C_uPAR: BioMAP Diversity Plus: 3C Assay for Urokinase-type plasminogen activator receptor (uPAR) Biomarker Activity (AID 2282998). The note with it: BioMAP 3C HUVEC, uPAR biomarker ELISA; actives raise or lower the signal. In short, it runs like this:
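A multiplexed primary-cell system built on human umbilical vein endothelium was used, with chemical present for 24 h before reading. Cell-surface uPAR was detected by ELISA; signal change in either direction counted against DMSO.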

A short description of assay [17]: ATG_GAL4_TRANS: Attagene TRANS-FACTORIAL HepG2 Assay for GAL4 (Internal Marker) (AID 2282976; active = hit-call score of the fitted dose curve at least 0.9, where 1 is the maximum). The note with it: HepG2 Attagene TRANS GAL4 internal marker reporter. In short, it runs like this:
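Background-control readout: GAL4-UAS reporter transcript in transiently transfected HepG2 cells after 24 h compound exposure. Measured by RT-PCR, 6-FAM primer extension, HpaI digest and capillary electrophoresis; gain-of-signal fit versus DMSO.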

Assay [18] deals with Bile acid receptor (Homo sapiens) (UniProt Q96RI1). The experiment in a line: ATG_FXR_TRANS: Attagene TRANS-FACTORIAL HepG2 Assay for Farnesoid X Receptor (FXR) (AID 2282979; active = hit-call score of the fitted dose curve at least 0.9, where 1 is the maximum;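 note: hits raise reporter mRNA above DMSO so AC50 marks FXR activation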). Conditions: HepG2 Attagene TRANS FXR-GAL4 reporter transcription. In short, it runs like this: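 HepG2 cells were transiently transfected with GAL4-UAS reporters driven by chimeric NR-Gal4 proteins and dosed for 24 h. Reporter mRNA was quantified by RT-PCR, fluorescent labelling, HpaI digestion and capillary electrophoresis, with gain of signal scored versus DMSO.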
Chain of Bile acid receptor (Homo sapiens) (Q96RI1 whole entry, looked up, the tested form may be a part): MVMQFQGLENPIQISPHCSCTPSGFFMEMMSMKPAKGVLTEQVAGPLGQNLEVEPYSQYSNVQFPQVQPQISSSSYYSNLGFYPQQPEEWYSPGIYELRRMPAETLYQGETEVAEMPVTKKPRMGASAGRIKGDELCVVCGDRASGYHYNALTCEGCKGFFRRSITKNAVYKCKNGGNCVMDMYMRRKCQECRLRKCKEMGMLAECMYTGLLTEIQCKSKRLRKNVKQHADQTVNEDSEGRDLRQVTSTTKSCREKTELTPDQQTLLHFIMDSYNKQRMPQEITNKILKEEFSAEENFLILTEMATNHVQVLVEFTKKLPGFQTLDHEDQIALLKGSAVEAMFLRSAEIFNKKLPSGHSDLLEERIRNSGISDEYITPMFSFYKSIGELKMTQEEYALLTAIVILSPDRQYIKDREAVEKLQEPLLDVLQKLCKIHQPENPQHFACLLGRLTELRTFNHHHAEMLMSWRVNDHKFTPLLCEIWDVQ

Assay [19] can be described thus: ATG_Hpa5_TRANS: Attagene TRANS-FACTORIAL HepG2 Assay for human GAL4-Hpa5 Hepatocyte Transcription Factor Basal Promoter (AID 2282975; active = hit-call score of the fitted dose curve at least 0.9, where 1 is the maximum;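 note: hits are increases in reporter mRNA over DMSO baseline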). The note with it: HepG2 Attagene GAL4-Hpa5 transcription reporter. Put shortly: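 Basal-promoter GAL4 background control within the HepG2 trans-factorial panel of transiently transfected reporter units. Reporter mRNA is measured 24 h after dosing by RT-PCR and capillary electrophoresis, fitted for gain of signal versus DMSO.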

Chain of Nuclear respiratory factor 1 (Homo sapiens) (Q16656 whole entry, looked up): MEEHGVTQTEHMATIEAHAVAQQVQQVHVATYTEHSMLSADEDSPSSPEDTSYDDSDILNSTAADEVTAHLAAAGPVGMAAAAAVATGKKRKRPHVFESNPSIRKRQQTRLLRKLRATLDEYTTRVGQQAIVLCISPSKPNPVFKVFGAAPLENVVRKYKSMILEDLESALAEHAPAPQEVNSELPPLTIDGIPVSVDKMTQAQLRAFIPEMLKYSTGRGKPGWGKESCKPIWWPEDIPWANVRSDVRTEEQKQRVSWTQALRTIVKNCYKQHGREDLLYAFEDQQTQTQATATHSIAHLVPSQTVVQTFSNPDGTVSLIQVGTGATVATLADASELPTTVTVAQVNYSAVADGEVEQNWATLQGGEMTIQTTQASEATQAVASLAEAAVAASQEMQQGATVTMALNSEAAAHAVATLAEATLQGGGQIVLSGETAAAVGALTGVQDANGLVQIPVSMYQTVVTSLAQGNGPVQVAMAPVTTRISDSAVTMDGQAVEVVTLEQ
Chain of Glucocorticoid receptor (Homo sapiens) (P04150 whole entry, looked up, the tested form may be a part): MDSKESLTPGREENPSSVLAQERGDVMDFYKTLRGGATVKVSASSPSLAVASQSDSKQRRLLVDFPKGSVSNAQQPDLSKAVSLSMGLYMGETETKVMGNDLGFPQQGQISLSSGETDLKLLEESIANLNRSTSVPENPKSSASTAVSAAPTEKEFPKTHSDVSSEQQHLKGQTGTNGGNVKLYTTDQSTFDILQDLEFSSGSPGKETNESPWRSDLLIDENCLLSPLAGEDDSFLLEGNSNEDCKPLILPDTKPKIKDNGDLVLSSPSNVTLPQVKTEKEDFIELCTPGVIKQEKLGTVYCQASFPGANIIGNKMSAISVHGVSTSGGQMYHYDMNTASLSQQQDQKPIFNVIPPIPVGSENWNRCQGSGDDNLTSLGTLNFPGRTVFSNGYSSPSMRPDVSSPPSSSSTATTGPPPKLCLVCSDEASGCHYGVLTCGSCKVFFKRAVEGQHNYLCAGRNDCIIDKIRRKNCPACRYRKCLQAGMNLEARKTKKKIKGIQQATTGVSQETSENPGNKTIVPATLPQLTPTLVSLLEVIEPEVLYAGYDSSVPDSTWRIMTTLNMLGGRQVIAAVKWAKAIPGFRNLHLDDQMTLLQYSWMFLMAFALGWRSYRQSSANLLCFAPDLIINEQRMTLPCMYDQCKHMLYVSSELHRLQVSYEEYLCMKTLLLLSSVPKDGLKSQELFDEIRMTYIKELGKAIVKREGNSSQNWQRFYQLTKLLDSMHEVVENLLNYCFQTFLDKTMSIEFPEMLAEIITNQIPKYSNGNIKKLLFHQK
Chain of Nuclear receptor subfamily 4 group A member 2 (Homo sapiens) (P43354 whole entry, looked up, the tested form may be a part): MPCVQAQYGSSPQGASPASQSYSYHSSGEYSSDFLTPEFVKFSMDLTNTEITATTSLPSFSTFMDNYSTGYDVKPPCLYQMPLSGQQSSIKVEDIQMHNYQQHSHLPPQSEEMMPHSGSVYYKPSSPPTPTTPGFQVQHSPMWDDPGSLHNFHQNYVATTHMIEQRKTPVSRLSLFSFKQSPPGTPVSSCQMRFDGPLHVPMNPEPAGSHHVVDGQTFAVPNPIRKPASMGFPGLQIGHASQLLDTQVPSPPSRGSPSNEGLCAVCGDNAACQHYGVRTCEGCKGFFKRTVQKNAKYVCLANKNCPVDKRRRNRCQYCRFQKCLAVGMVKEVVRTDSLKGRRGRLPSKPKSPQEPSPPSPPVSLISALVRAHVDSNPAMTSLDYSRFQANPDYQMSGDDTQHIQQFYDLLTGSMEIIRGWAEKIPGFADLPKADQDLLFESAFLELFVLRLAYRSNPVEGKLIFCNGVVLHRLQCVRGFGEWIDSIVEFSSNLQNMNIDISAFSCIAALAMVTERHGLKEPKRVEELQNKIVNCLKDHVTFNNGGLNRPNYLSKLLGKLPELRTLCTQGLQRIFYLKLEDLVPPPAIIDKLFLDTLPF
Chain of Hepatocyte nuclear factor 4-alpha (Homo sapiens) (P41235 whole entry, looked up, the tested form may be a part): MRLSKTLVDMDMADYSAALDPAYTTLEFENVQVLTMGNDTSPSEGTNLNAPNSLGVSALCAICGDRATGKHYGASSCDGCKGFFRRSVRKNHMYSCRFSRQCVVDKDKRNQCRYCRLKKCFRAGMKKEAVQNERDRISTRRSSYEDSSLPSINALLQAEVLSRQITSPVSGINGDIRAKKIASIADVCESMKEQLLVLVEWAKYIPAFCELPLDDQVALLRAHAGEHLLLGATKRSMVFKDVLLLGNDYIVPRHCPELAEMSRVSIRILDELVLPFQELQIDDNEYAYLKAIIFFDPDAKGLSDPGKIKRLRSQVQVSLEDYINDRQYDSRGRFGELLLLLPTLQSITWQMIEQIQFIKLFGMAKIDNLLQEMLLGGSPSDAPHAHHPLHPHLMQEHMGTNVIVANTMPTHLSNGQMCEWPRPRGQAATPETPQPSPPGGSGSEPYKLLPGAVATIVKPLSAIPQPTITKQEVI
Chain of Oxysterols receptor LXR-beta (Homo sapiens) (P55055 whole entry, looked up, the tested form may be a part): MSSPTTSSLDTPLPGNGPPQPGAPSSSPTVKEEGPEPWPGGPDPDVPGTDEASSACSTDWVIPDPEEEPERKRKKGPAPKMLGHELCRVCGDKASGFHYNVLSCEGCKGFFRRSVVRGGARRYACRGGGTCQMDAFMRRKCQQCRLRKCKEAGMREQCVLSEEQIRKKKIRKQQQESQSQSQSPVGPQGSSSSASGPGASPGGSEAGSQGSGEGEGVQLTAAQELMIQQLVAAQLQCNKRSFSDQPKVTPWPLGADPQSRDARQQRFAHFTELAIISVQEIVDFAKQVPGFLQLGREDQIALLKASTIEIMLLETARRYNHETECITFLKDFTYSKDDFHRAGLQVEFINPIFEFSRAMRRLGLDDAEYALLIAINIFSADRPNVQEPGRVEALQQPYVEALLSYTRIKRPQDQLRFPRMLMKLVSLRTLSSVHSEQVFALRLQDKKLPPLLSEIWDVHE

For `CCOP(=S)(OCC)Oc1nc(Cl)n(C(C)C)n1`, the call in [1], in [4], in assay [5], in assay [6], in [7] and in assay [8] was inactive. The compound was called inactive in assay [9], in assay [10], in assay [11], in [13], in [14] and in assay [15]. For the same compound, the outcome in assay [16] was inactive. Further, the results for the AC50 in [2], in assay [3] and in [12] were 14.9 µM (active), 16.4 µM (active) and 1.74 µM (active), respectively.
`COP(=S)(OC)Oc1ccc([N+](=O)[O-])c(C)c1`: the compound was called inactive in [17], in assay [1], in assay [18], in assay [2], in [3] and in [4]. The outcome in assay [5], in [6], in assay [7], in assay [8], in assay [9] and in assay [10] was inactive. Further, the outcome in [14] and in assay [15] was inactive. For the same compound, the AC50 in assay [12] was 19.1 µM (active); in assay [13] it was 50 µM (active); in assay [16], 15.6 µM (active).
As for `CC(C)Nc1nc(Cl)nc(NC(C)C)n1`, the compound was called inactive in assay [19], in assay [2], in assay [3], in [4], in [5] and in assay [6]. For the same compound, the compound was classed as inactive in assay [7], in assay [8], in assay [9], in assay [10], in assay [12] and in assay [13]. Moreover, the call in assay [14], in assay [15] and in assay [16] was inactive.
Regarding `CC(C)C1(C)N=C(c2ncccc2C(=O)O)NC1=O` (stereo unspecified), the compound was called inactive in assay [1], in assay [18], in [2], in assay [3], in [4] and in assay [8]. Besides, the compound was called inactive in assay [9], in assay [10], in assay [12], in [13], in assay [14] and in [15]. Besides, the result in [16] was inactive.
